Giardia kill = Giardia lamblia killing; 340,000 compounds, 0.15% hits; activity change, % at 7.66 µM, hits read low; Giardia lamblia trophozoite viability; in the data active = activity change below about -80%; inconclusive = between about -30% and that limit;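 note: parasites exposed to compound for two days anaerobically before the ATP read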
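Luminescent ATP signal served as the viability read-out, measured 15-30 min after adding ATP detection reagent to trophozoites that had been incubated with compounds for 48 hrs at 37 deg C anaerobically at 100 cells/well.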
TDP1 cell CPT = DT40-hTDP1 cell growth loss with CPT | chicken DT40 Tdp1-/-;hTDP1 cells + 20 nM CPT, ATP luminescence, 48 h | Potency, µM (doses to about 46.2 µM), most hits filed as inhibitors | 420,000 compounds, 12% hits | AID 686979; note: nearly all actives have a fitted effect of over 55% in size
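Cell growth measured by CellTiter-Glo luminescence after a minimum 48 h, 37 C compound exposure with 20 nM CPT in Tdp1-knockout DT40 cells stably expressing hTDP1, seeded 400/well; qHTS titration format.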
DT40 TDP1 no CPT = qHTS for Inhibitors of human tyrosyl-DNA phosphodiesterase 1 (TDP1): qHTS in cells in absence of CPT; 420,000 compounds, 15% hits; Potency, µM (highest dose often 46.2 µM), hits mostly inhibitors; DT40 Tdp1-/- hTDP1 cells, no CPT, ATP luminescence, 48 h; AID 686978, 2013; note: nearly all actives have a fitted effect of over 55% in size
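Luminescent ATP content (CellTiter-Glo) served as the growth readout. Knockout chicken DT40 cells expressing human TDP1 were exposed to compounds without camptothecin for a minimum 48 hr at 37 °C.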
ELG1 DNA repair = inhibitors of ELG1-dependent DNA repair in HEK293T cells; HEK293T ELG1-luciferase reporter, luminescence, 16 h; DNA damage induced by 5-fluorouridine; Potency, µM (doses to about 46.1 µM), hits mostly inhibitors; AID 504467; 330,000 compounds, 2.3% hits; note: nearly all actives have a fitted effect of over 55% in size
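HEK293T cells expressing luciferase-tagged ELG1 (2,000/well) received 5-Fluorouridine plus compound or DMSO for 16 hr at 37 °C. Luciferase was read by ONE-Glo luminescence after 30 min at room temperature.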
TDP1 block = inhibitors of human tyrosyl-DNA phosphodiesterase TDP1. Q9NUW8. recombinant TDP1, AlphaScreen DNA substrate cleavage. Potency, µM (series often up to 130 µM), usual class: inhibitors. 350,000 compounds, 0.28% hits. AID 485290; note: nearly all actives have a fitted effect of over 40% in size
Target sequence (Q9NUW8 whole entry, looked up): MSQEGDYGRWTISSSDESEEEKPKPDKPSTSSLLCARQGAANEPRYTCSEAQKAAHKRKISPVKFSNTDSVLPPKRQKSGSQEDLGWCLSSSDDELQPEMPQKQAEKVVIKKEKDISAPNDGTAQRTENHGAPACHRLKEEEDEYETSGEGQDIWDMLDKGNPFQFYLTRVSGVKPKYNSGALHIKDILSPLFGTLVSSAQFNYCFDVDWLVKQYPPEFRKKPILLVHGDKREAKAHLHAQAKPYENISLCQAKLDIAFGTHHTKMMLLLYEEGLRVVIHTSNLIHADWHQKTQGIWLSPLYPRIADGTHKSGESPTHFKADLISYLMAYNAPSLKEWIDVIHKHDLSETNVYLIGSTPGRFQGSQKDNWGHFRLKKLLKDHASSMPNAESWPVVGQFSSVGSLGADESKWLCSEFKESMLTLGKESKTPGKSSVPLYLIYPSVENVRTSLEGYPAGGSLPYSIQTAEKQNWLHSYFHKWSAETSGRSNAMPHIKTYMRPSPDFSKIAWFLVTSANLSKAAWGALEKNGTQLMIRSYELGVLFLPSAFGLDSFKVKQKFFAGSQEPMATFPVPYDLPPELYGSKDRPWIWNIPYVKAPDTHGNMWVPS
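Recombinant human Tdp1 (E. coli-expressed, 1 nM final) preincubated with compounds 15 min at room temperature, then 5'-biotin/3'-phosphotyrosine-FITC DNA substrate (15 nM final) added for 5 min. AlphaScreen beads (10 ug/ml final) added 10 min; cleavage lowers signal.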
IL1B secr inh = inhibitors of inflammasome signaling (IL-1 beta secretion); THP-1 LPS/ATP IL-1B secretion, AlphaLISA, 16 h; stronger effect = lower value; activity change, % at 57.5 µM; AID 743279; 360,000 compounds, 4.7% hits; in the data active = activity change below about -50%; inconclusive = mostly about -30% to -49%
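THP-1 cells pretreated 1 hr with compounds (up to 57.5 uM final), then stimulated with LPS (250 ng/mL final) plus ATP (1.25 mM final); secreted IL-1B measured by AlphaLISA after 16 hr, decreased signal indicating inhibition.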
Numbers stand for hits; - = inactive; ? = inconclusive; . = no result shown; [ ] = remark or other dose. Most compounds without a hit are left out; they make up all but 19% or so of the library. Unless noted, calls come from the whole dose curve; as a rule, active = well fitted curve in the direction sought with a large enough effect; inconclusive = small, poorly fitted or top-dose-only effect, or another doubt; inactive = no such curve, though single readings can be large; an effect the other way counts as inactive or inconclusive.

SMILES	Giardia kill	TDP1 cell CPT	DT40 TDP1 no CPT	ELG1 DNA repair	TDP1 block	IL1B secr inh
CCCCCCOC(=O)c1ccc(OC(=O)c2cccnc2)cc1	-	-	-	?	-	?
COc1cc([N+](=O)[O-])cc(/C=N/NC(=O)C(C)Nc2cccc3ccccc23)c1O (stereo not drawn)	-	16.4µM	?	?	-	-
CS(=O)(=O)c1ccc(Cl)c(NC(=O)C2CCCN(C(=O)c3ccc(Cl)cc3)C2)c1 (stereo not drawn)	-	-	-	-	-	-
CCCNc1nc(NCc2ccccc2OC)c2cnn(C)c2n1	.	14.6µM	13µM	.	-	.
COC(=O)Cn1cc(/C=C/c2cc[n+](C)cc2)c2ccccc21	-	?	?	-	.	-
O=C(CCNC(=O)c1ccco1)NCc1ccc(C(=O)O)cc1	-	-	-	-	-	-
Cc1ccc(C(=O)NCCc2c[nH]c3ccccc23)s1	-	?	?	?	.	-
N=c1ccn(Cc2ccc(Cl)cc2)cc1	-	5.2µM	3.7µM	5.2µM	-	-
O=C(NC1CCCC1)c1c[nH]c2ccc(S(=O)(=O)Nc3cccc(C(F)(F)F)c3)cc2c1=O	.	?	20.6µM	.	.	.
CCOc1ccc(NC(=O)CSc2oc(-c3ccco3)nc2S(=O)(=O)c2ccc(C)cc2)cc1	.	?	?	.	-	.
CCOC(=O)[C@]12CCCC=C1N(Cc1ccc(Cl)cc1Cl)C(=O)[C@H](CC(=O)NCc1cccc(C(F)(F)F)c1)C2	.	14.6µM	18.4µM	.	.	-55.2
CCN1CCN(C(c2ccc(SC)cc2)c2c(O)cc(C)n(CCOC)c2=O)CC1 (stereo not drawn)	.	-	-	.	-	.
Cc1cccc(OCCNC(=O)c2ccc(Oc3ccc(C(F)(F)F)cc3[N+](=O)[O-])cc2)c1	-	-	-	-	-	-
CCC(C)NC(C(=O)Nc1ccc(Cl)c([N+](=O)[O-])c1)c1ccccc1 (stereo not drawn)	-	?	16µM	-	-	-
Cc1cccc(/C=C2/Sc3ccc(C(=O)NCCN4CCCC4)cc3NC2=O)c1	-	?	23µM	-	-	?
COc1cccc(CNc2ncnc3sc(C(=O)N4CCOCC4)c(C)c23)c1OC	.	-[9.04 µM]	-	.	.	.
Cc1ccc(N2CCN(C(CCc3ccccc3)C(=O)Nc3c(C)cccc3C)CC2)cc1 (stereo not drawn)	.	?	14.6µM	.	.	-
COc1ccccc1-c1nc(NCc2cnc(C)cn2)c2ccccc2n1	.	16µM	?	.	.	.
CCOc1ccccc1C1NC(=O)NC(C)=C1C(=O)OC1CCCCC1 (stereo not drawn)	-	?	?	-	-	-68
Cc1ccccc1CSc1ccc2nnc(-c3ccccn3)n2n1	-	-	?	-	-	?
c1cnc2ccc(C(c3nnnn3C3CCCC3)N3CCN(c4nc5ccccc5s4)CC3)cc2c1 (stereo not drawn)	-	?	?	-	-	-53
COc1ccc([C@H]2CC(=O)C=C(c3cccc(CO)c3)C2)cc1	-	?	?	-	-	-
O=C(NCc1cc(F)cc2c1OCCO2)[C@H]1C[C@@H]1[C@H](NP(=O)(c1ccccc1)c1ccccc1)c1ccccc1	.	.	.	.	-	.
CC(C)c1nc(-c2ccccc2)c(-c2ccccc2)[nH]1	-	?	21µM	-	-	-
COc1ccc(NC(=O)c2ccc(NC(=O)CN3CCN(c4ccccc4OC)CC3)cc2)cc1	.	?	18.4µM	.	.	-
SMILES	Giardia kill	TDP1 cell CPT	DT40 TDP1 no CPT	ELG1 DNA repair	TDP1 block	IL1B secr inh
CC(C)OCCCNC(=O)c1cc2c(=O)n(C)c3ccccc3c2n1C	-	?	?	?	-	?
Cc1ccc(S(=O)(=O)N2CCN(C(=O)COC(=O)c3ccc(Cl)nc3)CC2)c(C)c1	-	-	-	-	-	-
Cc1ccc(Cc2cnc(N3C(=N)SC(C)C3=O)s2)cc1 (stereo not drawn)	-	?	?	?	-	-
O=[N+]([O-])c1cccc(COc2cccc(CO)c2)c1	-	-	-	.	.	-
COc1ccc2nc(NC(=O)c3cccc(OCc4c(C)noc4C)c3)sc2c1	-	3.3µM	2.9µM	26µM	-	-
O=C(NN=C1C2CC3CC(C2)CC1C3)c1cc(Cl)ccc1O	-	-	-	-	-	-
Cc1ccc(C(=O)C(C)OC(=O)CN2C(=O)NC3(CCCC3)C2=O)cc1 (stereo not drawn)	-	-	-	-	-	-
O=C1CC(N2CCN(c3ccccn3)CC2)C(=O)N1c1ccc(F)cc1 (stereo not drawn)	-	-	-	-	-	-
O=c1[nH]c2cc([N+](=O)[O-])c([N+](=O)[O-])cc2[nH]c1=O	-	-	-	-	-	-
Cc1ccccc1-c1cnc(C(O)c2ccccc2)[nH]1 (stereo not drawn)	.	-	-	.	.	-
Cc1cccc2c3c([nH]c12)CCNC3	-	-	-	?	.	-
CCOC(=O)C1=C(c2ccccc2)N=c2s/c(=C\c3ccc(O)cc3)c(=O)n2C1c1cccs1 (stereo not drawn)	-	12µM	16µM	?	-	-78
O=C(NCCc1cccnc1)c1cnn(-c2ncc3c(n2)-c2ccccc2CC3)c1C1CC1	.	-[9.04 µM]	?	.	.	.
OCCCNc1ncnc2c1ncn2[C@H]1CN(Cc2cccs2)C[C@@H](CO)O1	.	-	-	.	.	-
CCCCN(CC)S(=O)(=O)c1ccc(C(=O)Nc2nnc(COC)o2)cc1	-	?	?	-	-	-
CC1C(=O)OC2CC34C5CC(C(C)(C)C)C36C(OC(=O)C6O)OC4(C(=O)O5)C21O (stereo not drawn)	.	-	-	.	-	.
CC(C)c1ccc(/C=C2\SC(N3CCOCC3)=NC2=O)cc1	-	?	?	-	-	-65.5
CN1CCN(S(=O)(=O)c2ccc(Oc3ccc(F)c(Cl)c3)nc2)CC1	-	-	-	-	-	-
CSc1ccccc1OCc1cc(C(=O)NCCn2nc(C)cc2C)no1	-	12µM	?	?	-	-
COc1ccc2nc(NC(=O)c3cc(S(=O)(=O)N4CCOCC4)ccc3C)sc2c1	-	?	18µM	?	-	-
Cc1cc(/C=C2\SC(=O)N(C)C2=O)c(C)n1-c1ccc(O)cc1	-	?	21µM	?	.	-
CNCc1nc(-c2ccc[nH]2)c2cc(Cl)ccc2n1	.	11µM	14µM	.	.	.

Screens as filed in PubChem BioAssay.
